Screening results: PubChem BioAssay, National Center for Advancing Translational Sciences (NCATS)
In the library only some 19% were active in any assay of this set; here they are far more common.
DT40 TDP1 CPT: growth inhibition of DT40 Tdp1-/-;hTDP1 cells with camptothecin (screen for TDP1 inhibitors). 12% of 420,000 active. chicken DT40 Tdp1-/-;hTDP1 cells + 20 nM CPT, ATP luminescence, 48 h. Potency, µM (series often up to 46.2 µM), for the others: at the top dose activity change, negative = growth inhibition, actives largely listed as inhibitors; further: potency means the concentration at half of the fitted maximal effect; on the % scale 0 is the no-effect control and ±100 the full control effect; nearly all actives have a fitted effect of over 55% in size
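Chicken DT40 Tdp1-/- cells stably complemented with human TDP1 were seeded at 400 cells/well in medium containing 20 nM camptothecin, exposed to pin-transferred compounds, and grown at 37 °C for at least 48 hr. Viability was read as ATP luminescence.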
TGFb SMAD3 inh: inhibitors of TGF-b signaling. HepG2 CAGA-GFP TGF-b/SMAD3 reporter, GFP fluorescence, 18 h; TGF-beta stimulated, 500 pg/mL final. AID 588855. Potency, µM (highest dose often 46.1 µM), without a hit: at the highest dose activity, negative = inhibition, most hits filed as inhibitors. 1.2% of 410,000 active; further: potency means the concentration at half of the fitted maximal effect; on the % scale 0 is the no-effect control and ±100 the full control effect; nearly all actives have a fitted effect of over 65% in size
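Smad-responsive CAGA-GFP expression was quantified in HEPG2 cells exposed to compounds and 500 pg/mL final TGF-beta for 18 h at 37 degrees C; unstimulated wells defined full inhibition.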
HepG2 viability: HepG2 cytotoxicity, counter-screen for TGF-b inhibitors; Potency, µM (titrated, usually from 46.1 µM), for inactives: at the highest dose activity change, negative = cytotoxicity, most hits filed as cytotoxic; 0.76% of 410,000 active; AID 588856; HepG2 CAGA-GFP viability, ATP luminescence, 18 h; further: potency means the concentration at half of the fitted maximal effect
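CellTiter-Glo luminescence gave cytotoxicity after 18 hours at 37 degrees C. The cells were HepG2 CAGA-GFP in 1% FBS DMEM, stimulated with 500 pg/mL TGF-beta after compound addition. %Activity was normalised to no-cell wells (complete cell-killing) and DMSO (no toxicity), and curves were fitted and classified.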
S-ASM inh: human S-ASM enzyme inhibition | placental ASM, HMU-PC fluorogenic substrate, 60 min | Potency, µM (titrated, usually from 57.5 µM), for inactives: at the highest dose activity change, negative = inhibition, actives largely listed as inhibitors | 0.006% of 340,000 active | AID 504937; further: potency means the concentration at half of the fitted maximal effect
Target sequence (P17405 47-631 limits assumed): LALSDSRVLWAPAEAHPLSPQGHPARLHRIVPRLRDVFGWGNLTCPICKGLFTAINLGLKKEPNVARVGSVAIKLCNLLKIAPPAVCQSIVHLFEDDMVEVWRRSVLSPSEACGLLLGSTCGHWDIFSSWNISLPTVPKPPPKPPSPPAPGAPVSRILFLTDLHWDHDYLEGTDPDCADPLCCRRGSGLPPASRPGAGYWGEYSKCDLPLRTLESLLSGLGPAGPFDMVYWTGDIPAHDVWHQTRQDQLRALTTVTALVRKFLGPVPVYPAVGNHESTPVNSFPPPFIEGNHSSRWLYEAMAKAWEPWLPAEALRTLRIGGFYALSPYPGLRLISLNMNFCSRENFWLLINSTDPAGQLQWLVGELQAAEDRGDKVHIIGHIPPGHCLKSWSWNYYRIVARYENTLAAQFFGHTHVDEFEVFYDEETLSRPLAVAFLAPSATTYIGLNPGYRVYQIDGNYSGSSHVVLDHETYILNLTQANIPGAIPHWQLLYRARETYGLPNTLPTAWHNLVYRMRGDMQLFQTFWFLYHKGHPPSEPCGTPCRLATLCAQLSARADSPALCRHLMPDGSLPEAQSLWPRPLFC
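Fluorescence read-out (Ex 386 nm, Em 447 nm) after stopping the reaction at pH 10. Enzyme: ASM from human placenta; substrate HMU-PC0, 9 uM final; 60 min, 37 °C. Compound preincubation 10 min, ambient temperature.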
DT40 TDP1 no CPT: qHTS for Inhibitors of human tyrosyl-DNA phosphodiesterase 1 (TDP1): qHTS in cells in absence of CPT. Potency, µM (titrated, usually from 46.2 µM), inactives show at the highest dose activity change, negative = growth inhibition, usual class: inhibitors. 15% of 420,000 active. DT40 Tdp1-/- hTDP1 cells, no CPT, ATP luminescence, 48 h; further: potency means the concentration at half of the fitted maximal effect; on the % scale 0 is the no-effect control and ±100 the full control effect; nearly all actives have a fitted effect of over 55% in size
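Chicken DT40 Tdp1-/- cells stably complemented with human TDP1 were seeded at 400 cells/well with DMSO in place of 20 nM camptothecin. After compound pinning, cells grew at least 48 hr at 37 °C; viability read by CellTiter-Glo luminescence.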
IL1B secr inh: blocks inflammasome-driven IL-1 beta release. THP-1 LPS/ATP IL-1B secretion, AlphaLISA, 16 h; stronger effect = lower value. activity change, % at 57.5 µM. 4.7% of 360,000 active. AID 743279; in the data active means activity change below about -50%; inconclusive means mostly about -30% to -49%; further: on the % scale 0 is the no-effect control and ±100 the full control effect
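THP-1 cells pretreated 1 hr with compounds (up to 57.5 uM final), then stimulated with LPS (250 ng/mL final) plus ATP (1.25 mM final); secreted IL-1B measured by AlphaLISA after 16 hr, decreased signal indicating inhibition.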
Starred values were filed as active, the others as inactive; ? = inconclusive; nt = not tested or not shown; ! = a repeat was not active. Unless noted, the call rests on the fitted dose curve; in most records, active means well fitted curve in the direction sought with a large enough effect; inconclusive means small, poorly fitted or top-dose-only effect, or another doubt; inactive means no such curve, though single readings can be large; an effect the other way counts as inactive or inconclusive.

SMILES	DT40 TDP1 CPT	TGFb SMAD3 inh	HepG2 viability	S-ASM inh	DT40 TDP1 no CPT	IL1B secr inh
CCOC(=O)c1c(-c2ccc(Cl)cc2)csc1NC(=O)CNCc1ccco1	?	?	-42%	-17%	?	15
Cc1ccc(Cc2c(-c3ccccc3)nc3c(Cl)cc(C(F)(F)F)cn23)cc1	-4%	2%	-1%	nt	-3%	37
CCOC(=O)c1ccc(S(=O)(=O)N2CC(=O)Nc3ccccc32)cc1	18µM*	-17%	-10%	12%	18µM*	17
O=C(NCCCN1CCN(c2ccccc2F)CC1)C1CCN(S(=O)(=O)N2CCOCC2)CC1	7%	17%	0%	2%	4%	15
CC(=O)Nc1ccc(-c2csc(NNC(=O)c3ccc(C)cc3)n2)cc1	13µM*	-13%	3%	-1%	10µM*	-12
CCOC(=O)c1c(NC(=O)CCC(=O)N(CC)CC)sc2c1CC(C)(C)OC2	?	-1%	1%	0%	?	0
Cc1ccc(S(=O)(=O)n2nc(C)c(Br)c2C)c(C)c1C	?	?	-2%	-2%	21µM*	43
COc1cc([N+](=O)[O-])cc(/C=N/NC(=O)Cn2nccc2C)c1O	?	-13%	-16%	0%	?	0
O=c1c2c3nc4ccccc4nc3n(/N=C/c3ccccn3)c2ncn1-c1ccccc1	2.6µM*	-8%	29%	53%	?	?
COc1ccc(C#Cc2c(-c3ccsc3)oc3ccc(N4CCOCC4)cc23)cc1	?	-8%	-28%	122%	-20%	-8
Cc1cccc(NC(=O)C2CCCN(S(=O)(=O)c3c(C)nn(C)c3C)C2)c1 (stereo not given)	?	4%	6%	0%	?	22
O=C(O)c1cc(=O)[nH]c2c(Cl)cccc12	-6%	-26%	-28%	5%	17%	39
N#C/C(=C/C=C/c1ccccc1)C(=O)Nc1ccccc1	-25%	-6%	-20%	-8%	?	-28
O=C(CNC(=O)c1n[nH]c2ccccc12)Nc1ccc(F)c(F)c1F	3%	10%	6%	-1%	8%	21
Cc1csc(NC(=O)c2ccncc2)n1	-14%	0%	0%	-3%	8%	0
CCOC(=O)C(CC)Sc1nc2c(c(=O)[nH]c(=O)n2C)n1C/C=C(/C)Cl (stereo not given)	7.3µM*	-11%	-27%	2%	13µM*	0
Cc1nc(SCC(=O)NCC2CCCO2)nc(C)c1C (stereo not given)	7%	0%	0%	1%	6%	12
O=C(NCc1ccc(Cl)cc1)C1CCN(S(=O)(=O)c2ccc(N3CCCC3=O)cc2)CC1	10µM*	-10%	-7%	0%	?	-9
O=c1c2ccccc2sn1-c1ccc(Cl)c(S(=O)(=O)N2CCOCC2)c1	1.4µM*	?	-35%	nt	3.2µM*	nt
CCOC(=O)N1CCC(N2Cc3cccc(C(=O)NC(C)c4ccc5c(c4)OCCO5)c3C2=O)CC1 (stereo not given)	?	28%	-9%	-8%	23µM*	-22
Cc1ccc(NC(=O)N2CC3CCCN3c3ccccc32)c(C)c1 (stereo not given)	23µM*	?	-24%	nt	18µM*	nt
O=C(CCc1nnc(Cc2ccc(-c3ccccc3)cc2)o1)NCCc1cccnc1	?	-27%	-32%	1%	18µM*	0
COc1ccc(CN2CC[C@H]3C=CC[C@@H](C(=O)Nc4ccccc4)[C@H]3C2=O)cc1OC	?	-13%	0%	nt	10µM*!	nt
CCOC(=O)N1CCC(NC(=O)C2CCCN(Cc3nc(-c4ccc(CC)cc4)oc3C)C2)CC1 (stereo not given)	2.9µM*	?	-27%	3%	1.5µM*	-9
COc1cccc(-c2cnc(C(O)c3ccc(C)c(F)c3)[nH]2)c1 (stereo not given)	-16%	-14%	-11%	nt	-29%	3
SMILES	DT40 TDP1 CPT	TGFb SMAD3 inh	HepG2 viability	S-ASM inh	DT40 TDP1 no CPT	IL1B secr inh
COc1ccc(C2C(=O)c3ccccc3C2=O)c(OC)c1	-7%	0%	0%	3%	-7%	52
Cc1nc(NC(C)c2ccccc2)sc1C(=O)Nc1ccccc1 (stereo not given)	?	-9%	-1%	-14%	-21%	-52*
CC(C)(C)C(=O)NC(=S)NNC(=O)c1ccc(Cl)cc1Cl	?	?	-33%	-1%	5.8µM*	98
COc1ccc(/C=N\NC(=O)c2ccccc2F)cc1COc1ccc(F)cc1F	2.6µM*	?	-23%	-8%	2.6µM*	66
CN(CC(=O)Nc1ccccc1Br)C(=O)c1sccc1-c1ccccc1	?	-16%	-11%	-4%	13µM*	3
O=C(Cc1ccc(Br)cc1)Nc1cccc(-c2cn3c(n2)SCC3)c1	?	-1%	-20%	-10%	?	-76*
CCOC(=O)C1(C)CCN1C(=O)c1ccc(C(=O)OC)cc1 (stereo not given)	?	-2%	-22%	nt	-25%	19
Cc1ccc(C(=O)O/N=C/c2c(N3CCOCC3)n(C)c3ccccc23)cc1	3.3µM*	-16%	-19%	-9%	4.1µM*	55
COc1ccccc1NC(=O)N(Cc1ccco1)Cc1cc2ccc(C)c(C)c2[nH]c1=O	3.7µM*	?	7%	-9%	4.1µM*	2
O=C(c1ccc2c(c1)OCO2)c1cn(Cc2ccc(F)cc2)c2ccccc2c1=O	?	-5%	-10%	nt	?	nt
